From PubChem BioAssay (NCI)
About 83,000 compounds went through this panel and 20% of them were active in at least one assay; those are over-represented in the sample as a whole.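 Cells were grown in 96-well plates and exposed to the test compound at a single concentration for 48 hours; results are reported as percent growth, with values below 10 considered active.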 The source made the active and inactive calls.

Tests used:
Assay in all cases: NCI-60 one-dose screen, 48 h (100 = growth as untreated, 0 = no growth, -100 = all killed)
Conditions in all cases: 10 µM unless noted
NCI-H23 lung = test system: NCI-H23 lung
NCI-H226 lung = test system: NCI-H226 lung
NCI-H322M lung = test system: NCI-H322M lung
HOP-62 NSCLC = test system: HOP-62 NSCLC
NCI-H460 lung = test system: NCI-H460 lung
HOP-92 NSCLC = test system: HOP-92 NSCLC
NCI-H522 lung = test system: NCI-H522 lung
A549/ATCC NSCLC = test system: A549/ATCC NSCLC
786-0 renal = test system: 786-0 renal
COLO 205 colon = test system: COLO 205 colon

Compound | growth (NCI-H23 lung) | growth (NCI-H226 lung) | growth (NCI-H322M lung) | growth (HOP-62 NSCLC) | growth (NCI-H460 lung) | growth (HOP-92 NSCLC) | growth (NCI-H522 lung) | growth (A549/ATCC NSCLC) | growth (786-0 renal) | growth (COLO 205 colon)
Cc1nc2ncccc2nc1Nc1ccc(S(=O)(=O)Nc2cncs2)cc1 | 85% (inactive) | 92.5% (inactive) | 101% (inactive) | 94% (inactive) | 97.1% (inactive) | 65.4% (inactive) | 103% (inactive) | 103% (inactive) | 96.3% (inactive) | 98.9% (inactive)
COc1cc(C(=O)/C=C/c2ccc3nc(-c4cc(F)cc(F)c4)sc3c2)cc(OC)c1OC | 99.3% (inactive) | 120% (inactive) | 93% (inactive) | 92.3% (inactive) | 110% (inactive) | 83.4% (inactive) | 97.4% (inactive) | 94.2% (inactive) | 93.4% (inactive) | 115% (inactive)
COc1ccc2[nH]c(C(=O)OCc3ccc4c(Cl)cc(Cl)c(O)c4n3)cc2c1 | -23.9% (active) | -59% (active) | 54.3% (inactive) | 28.2% (inactive) | -35.2% (active) | -78.6% (active) | -76.8% (active) | 5.45% (active) | -83.1% (active) | -75% (active)
O=C1C2(c3ccccc3)C(c3ccccc3)=C(c3ccccc3)C1(c1ccccc1)C1CC=CC12 (centres undefined) | 75.9% (inactive) | 74% (inactive) | 84.7% (inactive) | 102% (inactive) | 84.4% (inactive) | 1.51% (active) | 71.3% (inactive) | 78.3% (inactive) | 85.9% (inactive) | 112% (inactive)
CC(=O)c1cc2c(N)c(C(=O)Nc3cccc4c3OCCO4)sc2nc1C | 96% (inactive) | 88.9% (inactive) | 100% (inactive) | 80.7% (inactive) | 82.1% (inactive) | 99.2% (inactive) | 67.7% (inactive) | 71.4% (inactive) | 97.9% (inactive) | 86.6% (inactive)
O=C(Nc1ccncc1)C(=O)c1cn(S(=O)(=O)c2ccc(Cl)cc2)c2ccccc12 | 30.7% (inactive) | 78.3% (inactive) | 80.6% (inactive) | 31.4% (inactive) | 71.9% (inactive) | 32.8% (inactive) | -2.79% (active) | 73.9% (inactive) | 34.9% (inactive) | 106% (inactive)
COc1cc(/C=N\NC(=O)CN2CCN(c3cc4c(cc3F)c(=O)c(C(=O)N/N=C/c3cc(OC)c(OC)c(OC)c3)cn4C3CC3)CC2)cc(OC)c1OC | -36.4% (active) | -64.7% (active) | 11.5% (inactive) | -11.8% (active) | -23.3% (active) | -39% (active) | 8.22% (active) | 73.4% (inactive) | 54.9% (inactive) | 7.48% (active)
CCN(CC)CCC(CNc1c2ccc(Cl)cc2nc2ccc(OC)cc12)c1ccccc1 (centres undefined) | 34.1% (inactive) | 13.9% (inactive) | 17.5% (inactive) | -49.8% (active) | -39.6% (active) | -1.53% (active) | -81% (active) | -62.4% (active) | -85% (active) | -91.9% (active)
CCCCCCCCN(CCCCCCCC)CCCCCCNc1cc(OC)cc2cccnc12 | 55.6% (inactive) | 100% (inactive) | 88.5% (inactive) | 96.7% (inactive) | 92.8% (inactive) | 62.6% (inactive) | 92.1% (inactive) | 105% (inactive) | 93.7% (inactive) | 33.3% (inactive)
O=c1ccn(-c2ncnc3nc[nH]c23)cc1 | 92.1% (inactive) | 88.8% (inactive) | 97.5% (inactive) | 89.8% (inactive) | 113% (inactive) | 72.9% (inactive) | 80.4% (inactive) | 35.8% (inactive) | 97.1% (inactive) | 101% (inactive)
O=c1[nH]c(NCc2ccccc2)nc2nc(Nc3ccc(NC(=S)Nc4ccccc4)cc3)nc(-c3ccc(O)cc3O)c12 | 99.4% (inactive) | 89.6% (inactive) | 140% (inactive) | 105% (inactive) | 109% (inactive) | 89.5% (inactive) | 54.2% (inactive) | 41.6% (inactive) | 104% (inactive) | 110% (inactive)
Cc1[nH]c2ccc(F)cc2c1CCNC(=O)C1CCN(C(=O)c2ccccc2)CC1 | 99.3% [25 µM] (inactive) | 83.7% [25 µM] (inactive) | 86.3% [25 µM] (inactive) | 84.6% [25 µM] (inactive) | 101% [25 µM] (inactive) | 4.45% [25 µM] (active) | 89.3% [25 µM] (inactive) | 96.6% [25 µM] (inactive) | 88.9% [25 µM] (inactive) | 90.9% [25 µM] (inactive)
C=C(C)[C@@H]1CC[C@]2(C(=O)O)CC[C@]3(C)[C@H](CC[C@@H]4[C@@]5(C)C[C@@H](CC#Cc6ccc(C(F)(F)F)cc6)[C@H](O)C(C)(C)[C@@H]5CC[C@]43C)[C@@H]12 | 2.55% (active) | 3.81% (active) | 35.2% (inactive) | 10% (inactive) | 15.1% (inactive) | -16.9% (active) | -19.1% (active) | 10.3% (inactive) | 19.2% (inactive) | 21.1% (inactive)
COc1ccc(-c2cnoc2-c2ccc(OC)cc2O)cc1 | 29.9% (inactive) | 78.8% (inactive) | 74.6% (inactive) | 36.9% (inactive) | 7.27% (active) | 52.1% (inactive) | -16% (active) | 40.9% (inactive) | 44.5% (inactive) | 72.4% (inactive)
COc1ccc(OC)c(C2OC(c3ccc4ccccc4c3O)=NN2C(C)=O)c1 (centres undefined) | 80% (inactive) | 87.1% (inactive) | 77.5% (inactive) | 65.4% (inactive) | 43% (inactive) | 54.4% (inactive) | 35.6% (inactive) | 56.5% (inactive) | 81.9% (inactive) | 77.1% (inactive)
COc1ccc(Nc2nn3c(C)cc(C)nc3c2C(=O)Nc2ccc(C)cc2)c(OC)c1 | 92.7% (inactive) | 101% (inactive) | 92.8% (inactive) | 85.8% (inactive) | 101% (inactive) | 87.1% (inactive) | 88.6% (inactive) | 93.5% (inactive) | 90.9% (inactive) | 98.7% (inactive)
COC(=O)C1CCCN1C(=O)[C@@H]1CCCN1C(=O)[C@H](Cc1c[nH]c2ccccc12)NC(=S)Nc1cc(C(F)(F)F)cc(C(F)(F)F)c1 (some centres undefined) | 69% (inactive) | 75.7% (inactive) | 74.7% (inactive) | 80.2% (inactive) | 22.3% (inactive) | 17% (inactive) | 46% (inactive) | 37.1% (inactive) | 37.6% (inactive) | 66.5% (inactive)
CC(C)OC(=O)N1CCOCC1 | 98.1% (inactive) | 101% (inactive) | 106% (inactive) | 98.9% (inactive) | 107% (inactive) | 92.2% (inactive) | 95.9% (inactive) | 103% (inactive) | 104% (inactive) | 101% (inactive)
CC(C)CSc1nc(NN)c(C#N)c(-c2ccc(F)cc2)n1 | 70.4% (inactive) | 80.3% (inactive) | 74.9% (inactive) | 47.3% (inactive) | 52.1% (inactive) | 105% (inactive) | 63.2% (inactive) | 77.1% (inactive) | 85.9% (inactive) | 97.1% (inactive)
CCOC(=O)c1cc(C(=O)c2cc(OC)c(OC)c(OC)c2)n2c1ccc1ccccc12 | 50.2% (inactive) | 64.7% (inactive) | 43.1% (inactive) | 21.6% (inactive) | 14.9% (inactive) | 39.1% (inactive) | 2.76% (active) | 34.4% (inactive) |  | -6.61% (active)
Nc1cccc(Cl)c1N | 85.2% (inactive) | 101% (inactive) | 99.5% (inactive) | 108% (inactive) | 101% (inactive) | 106% (inactive) | 71.1% (inactive) | 109% (inactive) | 110% (inactive) | 104% (inactive)
CCN(CC)c1ccc(/C=C2\Oc3ccc(O)c(I)c3C2=O)cc1 | 67.5% (inactive) | 88.8% (inactive) | 96.9% (inactive) | 77.8% (inactive) | 25.5% (inactive) | 81.9% (inactive) | 22.6% (inactive) | 46% (inactive) | 73.6% (inactive) | 64.3% (inactive)
N#Cc1c(-c2ccccc2)nc(SCC(=O)N2CCN(c3ccccc3)CC2)[nH]c1=O | 96.4% (inactive) | 108% (inactive) | 95.8% (inactive) | 87.7% (inactive) | 110% (inactive) | 85% (inactive) | 85.2% (inactive) | 96.6% (inactive) | 97.9% (inactive) | 103% (inactive)
COc1ccc(/C=C/c2c(C(C)=O)c(C)nc3ccccc23)cc1 | 60.9% (inactive) | 92.6% (inactive) | 99.3% (inactive) | 79.2% (inactive) | 100% (inactive) | 79.3% (inactive) | 61.2% (inactive) | 80.6% (inactive) | 94.9% (inactive) | 106% (inactive)
